# Inconclusive results are not listed. Calls of active or inactive are those of the source. The calls were made as follows: active = hit-call score of the fitted dose curve at least 0.9, where 1 is the maximum; inconclusive = response in the unintended direction; inactive = score below 0.9.
# Columns and labels:
# [1] = biological target: human Opioid Receptor Mu (Opiate Mu), OPRM1 (gene 4988) (UniProt P35372); assay: NVS_GPCR_hOpiate_mu: NovaScreen (NVS) G Protein-Coupled Receptor Assay for human Opioid Receptor Mu (Opiate Mu) (AID 2283290);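 also: hits lower bound tracer signal versus DMSO meaning displacement of the ligand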
# Chain of human Opioid Receptor Mu (Opiate Mu), OPRM1 (gene 4988) (P35372 whole entry, looked up): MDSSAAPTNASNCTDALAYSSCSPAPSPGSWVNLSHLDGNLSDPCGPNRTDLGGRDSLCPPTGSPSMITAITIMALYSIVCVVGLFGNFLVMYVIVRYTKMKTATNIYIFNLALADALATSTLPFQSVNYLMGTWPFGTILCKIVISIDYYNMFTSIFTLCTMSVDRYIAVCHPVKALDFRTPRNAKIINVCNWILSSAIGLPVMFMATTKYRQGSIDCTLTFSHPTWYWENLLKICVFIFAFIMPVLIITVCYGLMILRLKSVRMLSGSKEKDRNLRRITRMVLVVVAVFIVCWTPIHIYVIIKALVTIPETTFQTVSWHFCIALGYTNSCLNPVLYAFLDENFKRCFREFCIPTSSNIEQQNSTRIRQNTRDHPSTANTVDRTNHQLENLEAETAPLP
# How it was run: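 Primary screen in duplicate at 25 uM, with actives followed in concentration series. CHO-derived receptor membranes, cell-free; bound radioligand read by scintillation counting after filtration at 2.5 h, decrease scored against DMSO.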
# [2] = biological target: D(1A) dopamine receptor (Homo sapiens) (UniProt P21728); assay: NVS_GPCR_hDRD1: NovaScreen (NVS) G Protein-Coupled Receptor Assay for human Dopamine Receptor D1 (DRD1) (AID 2283269)
# Chain of D(1A) dopamine receptor (Homo sapiens) (P21728 whole entry, looked up): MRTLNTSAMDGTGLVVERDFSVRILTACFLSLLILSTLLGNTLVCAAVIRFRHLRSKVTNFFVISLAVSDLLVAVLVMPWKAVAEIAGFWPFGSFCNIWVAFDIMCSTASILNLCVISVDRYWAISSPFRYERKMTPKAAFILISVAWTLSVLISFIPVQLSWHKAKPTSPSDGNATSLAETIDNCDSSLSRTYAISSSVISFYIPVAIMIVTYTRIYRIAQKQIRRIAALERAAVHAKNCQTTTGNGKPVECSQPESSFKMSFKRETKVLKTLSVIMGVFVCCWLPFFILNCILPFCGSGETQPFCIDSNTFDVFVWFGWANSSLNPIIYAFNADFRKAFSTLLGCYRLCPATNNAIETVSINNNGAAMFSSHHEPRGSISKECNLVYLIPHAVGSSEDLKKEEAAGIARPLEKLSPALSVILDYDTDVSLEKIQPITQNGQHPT
# How it was run: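 Cell-free competition with radioligand, filter-trapped and scintillation-counted 1 h post-dose, using HEK293-derived human D1 preparation. Duplicate single-point testing at 25 uM first, then concentration series for actives; DMSO served as baseline, loss-of-signal scored.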
# [3] = biological target: Sodium channel protein type 1 subunit alpha (Rattus norvegicus) (UniProt P04774); assay: NVS_IC_rNaCh_site2: NovaScreen (NVS) Ion Channel Assay for rat Sodium Channel, Site 2 (NaCh) (AID 2283322);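 also: hit means loss of radioligand binding signal relative to DMSO so AC50 marks displacement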
# How it was run: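 Membranes: rat forebrain. Format: competitive radioligand displacement, filter separation, scintillation readout, 1 h exposure. Primary screen in duplicate at 25 uM; actives retested in concentration series.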
# [4] = biological target: rat Thyrotropin Releasing Hormone Receptor (TRH), Trhr (gene 25570) (UniProt Q01717); assay: NVS_GPCR_rTRH: NovaScreen (NVS) G Protein-Coupled Receptor Assay for rat Thyrotropin Releasing Hormone Receptor (TRH) (AID 2283329);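 also: hit means lower bound tracer signal versus DMSO baseline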
# Chain of rat Thyrotropin Releasing Hormone Receptor (TRH), Trhr (gene 25570) (Q01717 whole entry, looked up): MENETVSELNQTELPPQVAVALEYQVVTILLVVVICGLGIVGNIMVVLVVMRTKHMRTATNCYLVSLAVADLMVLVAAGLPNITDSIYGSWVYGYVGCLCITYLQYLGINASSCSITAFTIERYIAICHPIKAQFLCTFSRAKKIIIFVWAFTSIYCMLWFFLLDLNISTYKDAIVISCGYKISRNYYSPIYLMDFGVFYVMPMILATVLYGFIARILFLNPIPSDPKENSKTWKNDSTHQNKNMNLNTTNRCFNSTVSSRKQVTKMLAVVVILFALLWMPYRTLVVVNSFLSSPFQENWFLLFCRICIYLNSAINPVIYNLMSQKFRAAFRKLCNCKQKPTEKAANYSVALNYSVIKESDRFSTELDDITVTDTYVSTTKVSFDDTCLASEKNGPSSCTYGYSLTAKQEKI
# How it was run: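 Competitive radioligand binding on rat forebrain membrane preparations, with filtration and scintillation readout after 4 h. Primary testing in duplicate at 25 uM; actives confirmed in concentration-response. DMSO defined baseline.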
# [5] = biological target: human Peripheral-type Benzodiazepine Receptor (PBR), TSPO (gene 706) (UniProt P30536); assay: NVS_MP_hPBR: NovaScreen (NVS) Membrane Protein Assay for human Peripheral-type Benzodiazepine Receptor (PBR) (AID 2283331);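 also: hits reduce radioligand binding relative to DMSO baseline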
# Chain of human Peripheral-type Benzodiazepine Receptor (PBR), TSPO (gene 706) (P30536 whole entry, looked up): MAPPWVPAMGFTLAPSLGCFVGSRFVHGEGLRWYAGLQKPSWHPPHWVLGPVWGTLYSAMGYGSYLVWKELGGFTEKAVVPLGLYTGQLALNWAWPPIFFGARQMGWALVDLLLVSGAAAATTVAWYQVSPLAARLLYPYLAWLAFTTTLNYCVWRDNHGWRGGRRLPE
# How it was run: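 Radioligand displacement on human colonic cell membranes, 1 h incubation; bound radioactivity by filtration and scintillation counting. Primary screen in duplicate at 25 uM single concentration, actives followed up in concentration series; loss of binding versus DMSO.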
# [6] = biological target: bovine Estrogen Receptor (ER), ESR1 (gene 407238) (UniProt P49884); assay: NVS_NR_bER: NovaScreen (NVS) Nuclear Receptor Binding Assay for bovine Estrogen Receptor (ER) (AID 2283345);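 also: actives lower the bound radioligand count which means they displace the ER ligand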
# Chain of bovine Estrogen Receptor (ER), ESR1 (gene 407238) (P49884 whole entry, looked up): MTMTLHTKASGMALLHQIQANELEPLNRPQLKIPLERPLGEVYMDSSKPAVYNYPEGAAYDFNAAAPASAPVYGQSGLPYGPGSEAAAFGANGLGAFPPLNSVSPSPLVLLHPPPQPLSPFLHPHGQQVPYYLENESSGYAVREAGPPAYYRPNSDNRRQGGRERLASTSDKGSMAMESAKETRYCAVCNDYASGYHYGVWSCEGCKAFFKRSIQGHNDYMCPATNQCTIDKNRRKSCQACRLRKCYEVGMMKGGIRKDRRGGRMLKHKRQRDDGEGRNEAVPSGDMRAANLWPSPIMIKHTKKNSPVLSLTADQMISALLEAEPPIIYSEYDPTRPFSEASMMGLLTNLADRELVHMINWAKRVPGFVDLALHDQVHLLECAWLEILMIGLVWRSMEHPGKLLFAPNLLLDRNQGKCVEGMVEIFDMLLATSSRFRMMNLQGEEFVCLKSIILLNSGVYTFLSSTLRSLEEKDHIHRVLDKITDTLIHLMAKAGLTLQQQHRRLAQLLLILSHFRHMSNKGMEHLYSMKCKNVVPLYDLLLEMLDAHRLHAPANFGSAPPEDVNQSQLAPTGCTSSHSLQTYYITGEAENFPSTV
# How it was run: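 Displacement of a radioligand from estrogen receptor in bovine uterine membrane preparations; scintillation signal taken at 18 hours, DMSO as baseline. Single-concentration duplicates (25 uM) preceded concentration-response follow-up of actives.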
# [7] = biological target: chimpanzee Androgen Receptor (AR), AR (gene 747460) (UniProt O97775); assay: NVS_NR_cAR: NovaScreen (NVS) Nuclear Receptor Binding Assay for chimpanzee Androgen Receptor (AR) (AID 2283346);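 also: radioligand displacement from AR measured by scintillation counting in a cell-free assay; a loss of bound radioligand signal versus DMSO counts as binding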
# Chain of chimpanzee Androgen Receptor (AR), AR (gene 747460) (O97775 whole entry, looked up): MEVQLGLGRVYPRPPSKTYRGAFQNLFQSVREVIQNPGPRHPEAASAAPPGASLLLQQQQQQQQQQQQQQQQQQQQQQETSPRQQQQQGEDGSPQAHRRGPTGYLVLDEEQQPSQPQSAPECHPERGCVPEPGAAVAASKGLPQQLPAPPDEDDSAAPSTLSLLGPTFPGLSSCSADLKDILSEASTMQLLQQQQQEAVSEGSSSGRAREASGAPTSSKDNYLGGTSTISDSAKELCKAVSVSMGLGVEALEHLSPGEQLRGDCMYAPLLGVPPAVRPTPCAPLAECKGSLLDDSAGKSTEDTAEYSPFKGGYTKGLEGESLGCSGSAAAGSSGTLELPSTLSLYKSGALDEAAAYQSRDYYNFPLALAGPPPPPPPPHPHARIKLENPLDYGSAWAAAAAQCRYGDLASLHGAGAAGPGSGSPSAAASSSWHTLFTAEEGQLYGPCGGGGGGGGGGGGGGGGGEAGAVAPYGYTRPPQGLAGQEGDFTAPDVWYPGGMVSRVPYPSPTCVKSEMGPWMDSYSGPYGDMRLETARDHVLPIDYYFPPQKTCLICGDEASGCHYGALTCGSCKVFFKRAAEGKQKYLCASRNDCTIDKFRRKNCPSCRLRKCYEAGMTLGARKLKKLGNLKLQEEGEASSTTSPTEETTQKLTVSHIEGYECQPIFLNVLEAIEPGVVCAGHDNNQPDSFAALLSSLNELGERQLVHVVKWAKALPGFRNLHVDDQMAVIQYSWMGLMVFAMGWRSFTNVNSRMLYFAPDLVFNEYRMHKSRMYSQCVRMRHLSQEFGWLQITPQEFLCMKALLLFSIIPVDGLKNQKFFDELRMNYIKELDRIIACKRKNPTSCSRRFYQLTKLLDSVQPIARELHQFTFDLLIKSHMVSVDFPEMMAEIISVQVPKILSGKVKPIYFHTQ
# How it was run: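 Radioligand binding to chimpanzee AR expressed in Sf9/Sf21 cells, cell-free, measured 72 h after dosing by lysate-based scintillation counting. Loss of signal vs DMSO; initial duplicate screen at 25 uM, actives retested in concentration series.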
# [8] = biological target: Estrogen receptor (Homo sapiens) (UniProt P03372); assay: OT_ER_ERaERa_1440: Odyssey Thera (OT) 24-hour HEK293T Protein-Complementation Assay for Estrogen Receptor-alpha/-alpha Homodimer (AID 2283349);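 also: hits raise fluorescence above DMSO for agonists and antagonists alike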
# Chain of Estrogen receptor (Homo sapiens) (P03372 whole entry, looked up, the tested form may be a part): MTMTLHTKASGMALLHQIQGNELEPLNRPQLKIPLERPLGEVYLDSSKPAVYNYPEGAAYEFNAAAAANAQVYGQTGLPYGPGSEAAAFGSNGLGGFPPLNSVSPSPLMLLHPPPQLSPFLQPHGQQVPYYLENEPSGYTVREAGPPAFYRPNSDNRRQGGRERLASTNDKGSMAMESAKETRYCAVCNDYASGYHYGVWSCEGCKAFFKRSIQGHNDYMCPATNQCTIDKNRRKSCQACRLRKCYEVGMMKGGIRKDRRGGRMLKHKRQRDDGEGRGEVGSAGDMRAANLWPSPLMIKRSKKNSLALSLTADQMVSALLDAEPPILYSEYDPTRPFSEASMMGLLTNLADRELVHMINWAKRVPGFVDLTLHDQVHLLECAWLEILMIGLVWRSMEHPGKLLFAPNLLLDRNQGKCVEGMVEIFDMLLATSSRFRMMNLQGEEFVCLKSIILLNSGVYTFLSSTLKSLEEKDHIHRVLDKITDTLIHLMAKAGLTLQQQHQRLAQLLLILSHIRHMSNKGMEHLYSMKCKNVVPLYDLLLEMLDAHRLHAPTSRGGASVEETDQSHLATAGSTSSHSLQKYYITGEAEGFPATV
# How it was run: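 HEK293T cells stably expressing the human ER alpha ligand-binding domain (aa 310-547) as a homodimer PCA were dosed for 24 hours. Fluorescence intensity was read by laser scanning cytometry, and gain of signal was fitted relative to DMSO vehicle.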
# [9] = biological target: Muscarinic acetylcholine receptor M2 (Homo sapiens) (UniProt P08172); assay: NVS_GPCR_hM2: NovaScreen (NVS) G Protein-Coupled Receptor Assay for human Muscarinic, M2 Receptor (AID 2283273)
# Chain of Muscarinic acetylcholine receptor M2 (Homo sapiens) (P08172 whole entry, looked up): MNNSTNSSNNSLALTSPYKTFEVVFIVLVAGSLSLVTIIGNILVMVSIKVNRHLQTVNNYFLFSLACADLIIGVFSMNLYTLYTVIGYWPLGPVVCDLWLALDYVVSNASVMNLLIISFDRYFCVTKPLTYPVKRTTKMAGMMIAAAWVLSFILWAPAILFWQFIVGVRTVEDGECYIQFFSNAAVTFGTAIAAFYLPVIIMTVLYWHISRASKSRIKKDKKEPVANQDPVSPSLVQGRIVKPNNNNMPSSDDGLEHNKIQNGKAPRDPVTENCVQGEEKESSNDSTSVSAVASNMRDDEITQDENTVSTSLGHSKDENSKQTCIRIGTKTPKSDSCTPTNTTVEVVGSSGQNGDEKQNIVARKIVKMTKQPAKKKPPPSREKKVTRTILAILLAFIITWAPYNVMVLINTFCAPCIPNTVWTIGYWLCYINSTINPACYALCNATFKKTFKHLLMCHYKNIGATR
# How it was run: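 Radioligand displacement on human M2 receptor membranes from CHO cells, 1 h incubation, filtration with scintillation counting. Primary screen in duplicate at 25 uM; actives retested in concentration series; loss of signal fitted versus DMSO.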
# [10] = biological target: rat Peripheral-type Benzodiazepine Receptor (PBR), Tspo (gene 24230) (UniProt P16257); assay: NVS_MP_rPBR: NovaScreen (NVS) Membrane Protein Assay for rat Peripheral-type Benzodiazepine Receptor (PBR) (AID 2283335)
# Chain of rat Peripheral-type Benzodiazepine Receptor (PBR), Tspo (gene 24230) (P16257 whole entry, looked up): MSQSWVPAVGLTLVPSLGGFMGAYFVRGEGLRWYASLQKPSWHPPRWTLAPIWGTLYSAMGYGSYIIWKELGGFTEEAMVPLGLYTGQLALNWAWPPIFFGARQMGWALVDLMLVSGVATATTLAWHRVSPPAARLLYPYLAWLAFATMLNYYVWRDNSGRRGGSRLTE
# How it was run: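 Radioligand displacement, rat kidney membrane prep, 1 h exposure, filter-based scintillation read; DMSO baseline, loss-of-signal scored. Primary screen at 25 uM in duplicate, actives followed up in concentration series.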
# [11] = biological target: human Adenosine A2a Receptor (AdoRA2a), ADORA2A (gene 135) (UniProt P29274); assay: NVS_GPCR_hAdoRA2a: NovaScreen (NVS) G Protein-Coupled Receptor Assay for human Adenosine A2a Receptor (AdoRA2a) (AID 2283256)
# Chain of human Adenosine A2a Receptor (AdoRA2a), ADORA2A (gene 135) (P29274 whole entry, looked up): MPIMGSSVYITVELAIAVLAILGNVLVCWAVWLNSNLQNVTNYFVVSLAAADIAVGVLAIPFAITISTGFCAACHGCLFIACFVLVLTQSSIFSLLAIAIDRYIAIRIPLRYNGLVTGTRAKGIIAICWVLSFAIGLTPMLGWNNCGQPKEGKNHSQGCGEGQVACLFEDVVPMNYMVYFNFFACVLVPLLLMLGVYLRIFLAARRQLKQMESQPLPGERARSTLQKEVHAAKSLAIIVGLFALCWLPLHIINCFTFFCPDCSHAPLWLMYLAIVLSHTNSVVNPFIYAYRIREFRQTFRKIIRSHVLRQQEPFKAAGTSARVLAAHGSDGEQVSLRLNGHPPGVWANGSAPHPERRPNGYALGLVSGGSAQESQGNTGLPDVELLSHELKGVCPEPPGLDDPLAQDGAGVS
# How it was run: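 Cell-free radioligand binding on membranes from HEK293 expressing the receptor; competitive displacement read 1.5 h after dosing by filter-based scintillation counting. Primary screen in duplicate at 25 uM; actives followed in concentration series, with DMSO as baseline.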
# [12] = biological target: human Neurokinin, NK2 Receptor, TACR2 (gene 6865) (UniProt P21452); assay: NVS_GPCR_hNK2: NovaScreen (NVS) G Protein-Coupled Receptor Assay for human Neurokinin, NK2 Receptor (AID 2283278);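 also: actives reduce bound radioligand signal relative to DMSO baseline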
# How it was run: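 Cell-free radioligand binding using receptor protein extracted from CHO cells; readings taken 4 hours after chemical dosing by filter-based scintillation counting. Primary screen ran single concentration (25 uM) in duplicate; actives followed up in concentration series, loss-of-signal versus DMSO baseline.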
structure (smiles),measurement,setting,value
CC(C)CCCCCOC(=O)CS,AC50,[1],39.8 µM (active)
CCC(C)C(=O)OC (centres undefined),AC50,[2],18.1 µM (active)
same,outcome,[3],inactive
C=C1C[C@H]2[C@@H]3C=C(C)C4=CC(=O)CC[C@]4(C)[C@H]3CC[C@]2(C)[C@@]1(OC(C)=O)C(C)=O,outcome,[4],inactive
same,AC50,[5],0.732 µM (active)
same,outcome,[6],inactive
same,AC50,[7],0.33 µM (active)
same,outcome,[8],inactive
Cc1cc(C)n(CO)n1,outcome,[2],inactive
same,outcome,[8],inactive
Cc1c(O)cccc1O,outcome,[9],inactive
CC/C=C\C/C=C\C/C=C\CCCCCCCC(=O)OC,AC50,[2],14 µM (active)
same,AC50,[1],16.1 µM (active)
same,AC50,[5],7.69 µM (active)
same,AC50,[10],13.3 µM (active)
c1ccc(-c2nc3ccccc3[nH]2)cc1,outcome,[11],inactive
c1ccc2sc(SSN3CCOCC3)nc2c1,AC50,[12],3.65 µM (active)
CC(c1cc(C(C)(C)C)cc(C(C)(C)C)c1O)c1cc(C(C)(C)C)cc(C(C)(C)C)c1O,outcome,[2],inactive
Cc1cc(C)c(C=O)c(C)c1,outcome,[2],inactive
CCCCNC(=S)NCCCC,outcome,[4],inactive
same,outcome,[5],inactive
same,AC50,[10],5.23 µM (active)
same,outcome,[8],inactive
N#Cc1ccc(C(c2ccc(C#N)cc2)n2cncn2)cc1,AC50,[10],6.92 µM (active)
same,AC50,[7],7.43 µM (active)
same,outcome,[8],inactive
CC(Cl)COP(=O)(OCC(C)Cl)OCC(C)Cl (centres undefined),AC50,[5],25 µM (active)
same,AC50,[10],13.4 µM (active)
O=C(Oc1ccccc1)c1ccccc1C(=O)Oc1ccccc1,AC50,[5],1.78 µM (active)
same,AC50,[10],30.9 µM (active)
CCCCC(CC)COS(=O)(=O)O (centres undefined),outcome,[4],inactive
same,outcome,[8],inactive
CCCCC(C=O)CC (centres undefined),outcome,[4],inactive
same,outcome,[8],inactive
O=c1c(O)c(-c2ccc(O)cc2O)oc2cc(O)cc(O)c12,outcome,[10],inactive
same,outcome,[6],inactive
same,AC50,[7],9.55 µM (active)
same,outcome,[8],inactive
CN(C)c1ccc2nc3ccc(=[N+](C)C)cc-3sc2c1,AC50,[5],10.2 µM (active)
same,AC50,[7],11.2 µM (active)
same,outcome,[8],inactive
COc1ccc(C(=O)/C(Br)=C\C(=O)O)cc1,AC50,[5],9.63 µM (active)
CCCCCCCCCC[N+](C)(CCCCCCCCCC)CCC[Si](OC)(OC)OC,outcome,[4],inactive
same,outcome,[6],inactive
same,outcome,[8],inactive
COc1ccc(-c2coc3cc(O)cc(O)c3c2=O)cc1,AC50,[5],0.293 µM (active)
same,AC50,[6],14.6 µM (active)
same,AC50,[8],13.7 µM (active)
CCOC(=O)C1=NOC(c2ccccc2)(c2ccccc2)C1,AC50,[5],8.19 µM (active)
same,outcome,[10],inactive
same,outcome,[8],inactive
CC(CCC(=O)O)(c1ccc(O)cc1)c1ccc(O)cc1,outcome,[4],inactive
same,AC50,[6],12.2 µM (active)
same,AC50,[8],55.5 µM (active)

# — PubChem BioAssay (EPA / NIEHS)
